# Measurements: PMC8384837, “Expanding the binding specificity for RNA recognition by a PUF domain”
# How the values were obtained:
# Assay in all cases: yeast three-hybrid, YBZ-1, SC-Leu-His + 0.5 mM 3-AT, 4 days
# Details in all cases: tags: N-Gal4 AD-HA kept; label: inside an RPR1-promoter hybrid RNA with tandem MS2 sites; ssRNA
# [1] = biological target: PUM1 PUF domain R7-GSR (Homo sapiens, UniProt Q14671 828-1176, S1079G;N1080S;E1083R)
# Procedure, shortened: (§1)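 Sequencing with Illumina followed PCR amplification of the repeat regions from transformants grown four days on SC-Leu (input) or SC-Leu-His + 0.5 mM 3-AT (selection). The transformants were strain YBZ-1 with a LexA–MS2 coat fusion and a HIS3 reporter, carrying Pumilio-1 PUF domain libraries and matching RNA elements. The interaction score is the log change in variant frequency from input to selection, computed in log2 with a pseudocount of 1 for absent variants.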
# [2] = biological target: PUM1 PUF domain R1-KRD (Homo sapiens, UniProt Q14671 828-1176, S863K;Q867D)
# Procedure, shortened: as §1
# [3] = biological target: PUM1 PUF domain R1-CFK (Homo sapiens, UniProt Q14671 828-1176, S863C;R864F;Q867K)
# Procedure, shortened: as §1
# [4] = biological target: PUM1 PUF domain R4-WAT (Homo sapiens, UniProt Q14671 828-1176, N971W;H972A;Q975T)
# Procedure, shortened: as §1
# [5] = biological target: PUM1 PUF domain R4-SMR (Homo sapiens, UniProt Q14671 828-1176, N971S;H972M;Q975R)
# Procedure, shortened: as §1
# [6] = biological target: T1, PUM1 PUF domain R6-FRE (Homo sapiens, UniProt Q14671 828-1176, N1043F;Y1044R;Q1047E)
# T1 sequence: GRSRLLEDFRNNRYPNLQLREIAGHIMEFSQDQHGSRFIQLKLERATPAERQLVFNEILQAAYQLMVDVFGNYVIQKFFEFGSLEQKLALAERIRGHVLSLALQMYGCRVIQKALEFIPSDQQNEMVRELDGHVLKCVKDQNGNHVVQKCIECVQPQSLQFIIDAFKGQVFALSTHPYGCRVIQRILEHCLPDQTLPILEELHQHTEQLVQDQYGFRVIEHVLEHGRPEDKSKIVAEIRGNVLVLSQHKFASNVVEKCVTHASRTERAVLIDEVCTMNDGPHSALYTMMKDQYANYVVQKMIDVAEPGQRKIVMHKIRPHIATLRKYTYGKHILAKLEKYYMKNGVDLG
# Procedure, shortened: as §1
# [7] = biological target: PUM1 PUF domain R4-CCM (Homo sapiens, UniProt Q14671 828-1176, N971C;H972C;Q975M)
# Procedure, shortened: as §1
# [8] = biological target: PUM1 PUF domain R2-KFG (Homo sapiens, UniProt Q14671 828-1176, N899K;Y900F;Q903G)
# Procedure, shortened: as §1
# [9] = biological target: PUM1 PUF domain R4-WGF (Homo sapiens, UniProt Q14671 828-1176, N971W;H972G;Q975F)
# Procedure, shortened: as §1
sequence,measurement,setting,value
GGCUAGAACUAGUGGAUCCCCCGGCGCCCGGCGGCUCGAGCCCGGGUAAGUUUAAAUAGUCUGCAUGCCGCCGGGCGCCAUGCCUGCAGGUCGACUCUAGAAAACAUG,binding signal,[1],4.22 log2 enrichment (interaction score)
GGCUAGAACUAGUGGAUCCCCCGGCGCCCGGCGGCUCGAGCCCGGGUAAGUGUAAAUCGUCUGCAUGCCGCCGGGCGCCAUGCCUGCAGGUCGACUCUAGAAAACAUG,binding signal,[2],3.37 log2 enrichment (interaction score)
GGCUAGAACUAGUGGAUCCCCCGGCGCCCGGCGGCUCGAGCCCGGGUAAGUGUAAAUUGUCUGCAUGCCGCCGGGCGCCAUGCCUGCAGGUCGACUCUAGAAAACAUG,binding signal,[3],3.31 log2 enrichment (interaction score)
GGCUAGAACUAGUGGAUCCCCCGGCGCCCGGCGGCUCGAGCCCGGGUAAGUGUACAUAGUCUGCAUGCCGCCGGGCGCCAUGCCUGCAGGUCGACUCUAGAAAACAUG,binding signal,[4],2.53 log2 enrichment (interaction score)
same,binding signal,[5],2.97 log2 enrichment (interaction score)
GGCUAGAACUAGUGGAUCCCCCGGCGCCCGGCGGCUCGAGCCCGGGUAAGUGUAAAUAGUCUGCAUGCCGCCGGGCGCCAUGCCUGCAGGUCGACUCUAGAAAACAUG,binding signal,[6],3.3 log2 enrichment (interaction score)
same,binding signal,[7],1.07 log2 enrichment (interaction score)
same,binding signal,[8],7.86 log2 enrichment (interaction score)
same,binding signal,[9],4.73 log2 enrichment (interaction score)
GGCUAGAACUAGUGGAUCCCCCGGCGCCCGGCGGCUCGAGCCCGGGUAAGUGUAUAUAGUCUGCAUGCCGCCGGGCGCCAUGCCUGCAGGUCGACUCUAGAAAACAUG,binding signal,[7],2.39 log2 enrichment (interaction score)
